In the library only some 1.8% were active in any assay of this set; here they are far more common.
A1 inh – inhibitors of the anti-apoptotic protein A1, read as caspase activation | MEF A1-2A-BIM cells, Caspase-Glo 3/7 luminescence, 3 h; percent of clofoctol response, vehicle zero | caspase activation, % (concentration not given with the values) | 0.066% of 330,000 active;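 active = over half of replicate activation scores above 10%, or exactly half above 10 with the replicate mean above 10; inconclusive = replicate mean below 10 yet half the replicates above 10; inactive = over half of replicates below 10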
Mot1-301 SUMO – blocks SUMOylation pathway, rescuing yeast Mot1-301 growth | S. cerevisiae Mot1-301 growth rescue, ATP luminescence, 38.5C; percent above DMSO median, 100 means doubled | growth rescue, % at 18.8 µM | 1% of 320,000 active;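 active = every valid replicate shows activation above 250% relative to neutral control wells; inactive = the rest, any valid replicate at or below 250%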
ARNT TACC3 PPI – disruptors of human ARNT/TACC3 interaction | Q9Y6A5 | AlphaScreen His-ARNT PAS-B/GST-TACC3 binding, luminescence; TACC3 fragment carries E629A point mutation | inhibition, % at 9.99 µM | 0.66% of 390,000 active | AID 623870;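 active = mean inhibition of replicates at least 50% and at least half of replicates each reaching 50%; inconclusive = half or more replicates reach 50% but mean below 50%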
AI-2 QS mod – Vibrio harveyi AI-2 quorum sensing modulation | Vibrio harveyi JMH597 AI-2 luminescence/OD600 ratio, 9 h; active compounds read low; strain lacks LuxN and CqsS sensors; 0 = neutral-control median | activity change, % at 7.5 µM | 0.4% of 300,000 active; in the data active = activity change below about -75%, passing the limit was not always enough; inconclusive = no clear call, values can overlap the other calls;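 also: luminescence divided by OD600 gain over 9 h not by final OD600 alone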
aDG glyco up – increases alpha dystroglycan glycosylation | activation, % at 10 µM | AID 624168 | 0.22% of 360,000 active | Pro5-aDG cells, alpha-DG glycosylation AlphaScreen (IIH6); 0% Pro5, 100% B10-LARGE cell signal;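 active = activation of at least 8% versus controls, or a plate z-score of at least 8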;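 also: Pro5 are CHO cells carrying HIG-tagged alpha-DG that lacks glycosylation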
JMH597 growth – retest: blocks Vibrio harveyi JMH597 growth | OD600 absorbance, 9 h; lacks LuxN and CqsS sensors | shares compounds with AI-2 QS mod | growth inhibition, % at 7.5 µM | 1% of 750 active | AID 2726;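 active = every replicate shows growth inhibition above 50%; inconclusive = at least half, but not all, replicates pass that cutoff; inactive = fewer than half of replicates pass it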
BB721 lum counter – retest counter-screen: lowers luminescence of constitutive-QS Vibrio harveyi BB721; 9 h; inhibition, % at 7.5 µM; 95% of 750 active; shares compounds with AI-2 QS mod;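 active = inhibition above about 80% in every replicate, not just on average, limit read from the data; inconclusive = at least half of replicates past the limit, but not all; inactive = fewer than half of replicates past the limit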
BB721 growth – retest Vibrio harveyi BB721 growth inhibition. shares compounds with AI-2 QS mod. OD600 absorbance, 9 h. growth inhibition, % at 7.5 µM. 3% of 750 active. AID 2728;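 active = every replicate shows growth inhibition above 50%; inconclusive = at least half but not all replicates above 50% inhibition; inactive = under half of replicates above 50% inhibition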
AI-2 QS JMH597 – Vibrio harveyi AI-2 signaling luminescence modulation – JMH597 strain, confirmation | shares compounds with AI-2 QS mod | Vibrio harveyi JMH597 AI-2 quorum sensing luminescence, 9 h; luxN and CqsS knockout, AI-2 only | inhibition, % at 7.5 µM | 97% of 750 active;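 active = every replicate shows more than 75% inhibition of signal versus neutral control wells; inconclusive = half to three quarters of replicates exceed 75% inhibition; inactive = fewer than half of replicates exceed 75% inhibition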
A number is an active result.

How did COc1ccc(CNC(=O)Nc2ccc(C)cc2)cc1 do in these assays?
A1 inh: inactive; Mot1-301 SUMO: inactive; ARNT TACC3 PPI: inactive; AI-2 QS mod: -79.0; aDG glyco up: inactive; JMH597 growth: inactive; BB721 lum counter: 88.3; BB721 growth: inactive; AI-2 QS JMH597: 91.7

Results for Cc1ccc(-c2nnn(CC(=O)N(c3ccccc3F)C(CC(C)C)C(=O)NCC3CCCO3)n2)cc1 (stereo unspecified) ?
A1 inh: inactive; Mot1-301 SUMO: inactive; ARNT TACC3 PPI: inactive; AI-2 QS mod: inactive; aDG glyco up: inactive

What do the screens show for `O=C(COc1cccc(C(F)(F)F)c1)Nc1ccc(S(=O)(=O)N2CCCC2)cc1`?
A1 inh: inactive; Mot1-301 SUMO: inactive; ARNT TACC3 PPI: inactive; AI-2 QS mod: -93; aDG glyco up: inactive; JMH597 growth: inactive; BB721 lum counter: 98; BB721 growth: inactive; AI-2 QS JMH597: inconclusive

Results for O=C(CN1C(=O)NC2(CCc3ccccc32)C1=O)Nc1cccc(F)c1 (stereo unspecified) ?
A1 inh: inactive; Mot1-301 SUMO: inactive; ARNT TACC3 PPI: inactive; AI-2 QS mod: -84; aDG glyco up: inactive; JMH597 growth: inactive; BB721 lum counter: 92; BB721 growth: inactive; AI-2 QS JMH597: 95

What do the screens show for `O=C1COc2ccc(C(=O)NCc3ccc4c(c3)OCO4)cc2N1`?
A1 inh: inactive; Mot1-301 SUMO: inactive; ARNT TACC3 PPI: inactive; AI-2 QS mod: inactive; aDG glyco up: inactive

What do the screens show for `CC1(c2ccccc2)NC(=O)N(CC(=O)NC(=O)NCc2ccco2)C1=O` (stereo unspecified)?
A1 inh: inactive; Mot1-301 SUMO: inactive; ARNT TACC3 PPI: inactive; AI-2 QS mod: -82.3; aDG glyco up: inactive; JMH597 growth: inactive; BB721 lum counter: 87.8; BB721 growth: inactive; AI-2 QS JMH597: 92.1

What do the screens show for `Cc1cccc(NC(=O)CCOc2ccccc2)c1`?
A1 inh: inactive; Mot1-301 SUMO: inactive; ARNT TACC3 PPI: inactive; AI-2 QS mod: -84; aDG glyco up: inactive; JMH597 growth: inactive; BB721 lum counter: 91; BB721 growth: inactive; AI-2 QS JMH597: 94

Results for O=C(Cn1nnc2ccccc21)Nc1ccc([N+](=O)[O-])cc1 ?
A1 inh: inactive; Mot1-301 SUMO: inactive; ARNT TACC3 PPI: inactive; AI-2 QS mod: -92.3; aDG glyco up: inactive; JMH597 growth: inactive; BB721 lum counter: 98.5; BB721 growth: inactive; AI-2 QS JMH597: 99.2

What do the screens show for `O=C(CCCN1C(=O)c2ccccc2C1=O)NCc1ccc(F)cc1`?
A1 inh: inactive; Mot1-301 SUMO: inactive; ARNT TACC3 PPI: inactive; AI-2 QS mod: inactive; aDG glyco up: inactive

What do the screens show for `COc1ccccc1NC(=O)CSc1ccc2nnc(-c3ccccn3)n2n1`?
A1 inh: inactive; Mot1-301 SUMO: inactive; ARNT TACC3 PPI: inactive; AI-2 QS mod: inactive; aDG glyco up: inactive

What do the screens show for `COC(=O)N/N=C\c1ccc(OC/C=C/c2ccccc2)cc1`?
A1 inh: inactive; Mot1-301 SUMO: inactive; ARNT TACC3 PPI: inactive; AI-2 QS mod: inactive; aDG glyco up: inactive

Results for O=C(Oc1ccc2c(=O)c(Oc3ccc4ccccc4c3)coc2c1)c1cccnc1 ?
A1 inh: inactive; Mot1-301 SUMO: inactive; ARNT TACC3 PPI: inactive; AI-2 QS mod: -89; aDG glyco up: inactive; JMH597 growth: inactive; BB721 lum counter: 97; BB721 growth: inconclusive; AI-2 QS JMH597: 97

How did COc1cccc(S(=O)(=O)N[C@@H]2CC[C@@H](CCn3cc(-c4ccccc4)nn3)O[C@H]2CO)c1 do in these assays?
ARNT TACC3 PPI: inactive

How did COc1ccc(/C=C/C(=O)Oc2cc(O)cc(O)c2)cc1 do in these assays?
A1 inh: inactive; Mot1-301 SUMO: inactive; AI-2 QS mod: -94.8; aDG glyco up: inactive; JMH597 growth: inactive; BB721 lum counter: 98.2; BB721 growth: inactive; AI-2 QS JMH597: 98.7

Results for CCOc1ccc(NC(=O)C2CCN(S(=O)(=O)c3cccnc3)CC2)cc1 ?
A1 inh: inactive; Mot1-301 SUMO: inactive; ARNT TACC3 PPI: inactive; AI-2 QS mod: -86; aDG glyco up: inactive; JMH597 growth: inactive; BB721 lum counter: 95; BB721 growth: inactive; AI-2 QS JMH597: 97

How did O=C(CCc1ccccc1)Nc1cc(Cl)ccc1O do in these assays?
A1 inh: inactive; Mot1-301 SUMO: inactive; ARNT TACC3 PPI: inactive; AI-2 QS mod: -97; aDG glyco up: inactive; JMH597 growth: inactive; BB721 lum counter: 100; BB721 growth: inactive; AI-2 QS JMH597: 100

How did CC(=O)c1cccc(NC(=O)CN2C(=O)c3ccccc3C2=O)c1 do in these assays?
A1 inh: inactive; Mot1-301 SUMO: inactive; ARNT TACC3 PPI: inactive; AI-2 QS mod: -96; aDG glyco up: inactive; JMH597 growth: inactive; BB721 lum counter: 99; BB721 growth: inactive; AI-2 QS JMH597: 100

Results for COc1ccc(CNC(=O)Nc2cc(C)cc(C)c2)cc1 ?
A1 inh: inactive; Mot1-301 SUMO: inactive; ARNT TACC3 PPI: inactive; AI-2 QS mod: inconclusive; aDG glyco up: inactive; JMH597 growth: inactive; BB721 lum counter: 95.9; BB721 growth: inactive; AI-2 QS JMH597: 96.6

How did O=S(=O)(c1ccc(Br)s1)n1cccn1 do in these assays?
A1 inh: inactive; Mot1-301 SUMO: inactive; ARNT TACC3 PPI: inactive; AI-2 QS mod: -91; aDG glyco up: inactive; JMH597 growth: inactive; BB721 lum counter: 98; BB721 growth: inactive; AI-2 QS JMH597: 100

How did O=C(NCc1ccc(F)cc1)Nc1cccc(Cl)c1 do in these assays?
A1 inh: inactive; Mot1-301 SUMO: inactive; AI-2 QS mod: -93.8; aDG glyco up: inactive; JMH597 growth: inactive; BB721 lum counter: 98.4; BB721 growth: inactive; AI-2 QS JMH597: 98.6

How did CCOc1ccccc1Nc1nc(-c2sc(NC(=O)c3ccco3)nc2C)cs1 do in these assays?
A1 inh: inactive; Mot1-301 SUMO: inactive; AI-2 QS mod: inactive; aDG glyco up: inactive

Results for O=C1NC[C@H](c2ccccc2)N(CC2CCCCC2)C1=O ?
A1 inh: inactive; Mot1-301 SUMO: inactive; ARNT TACC3 PPI: inactive; AI-2 QS mod: inactive; aDG glyco up: inactive

Results for O=C(CNC(=O)c1ccccc1F)NCCOc1ccccc1Cl ?
A1 inh: inactive; Mot1-301 SUMO: inactive; ARNT TACC3 PPI: inactive; AI-2 QS mod: inactive; aDG glyco up: inactive

Bioassay records as filed in PubChem.
